Reference: PubChem BioAssay (NCI)
The panel holds about 83,000 compounds, 20% with a hit somewhere; the sample as a whole holds those more often.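 Method: cells in 96-well plates; compound added at one concentration; 48 h incubation; percent growth measured; values under 10 scored active.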 Calls of active or inactive are those of the source.

tested on: MDA-MB-468 breast; test: NCI-60 one-dose screen, 48 h (100 = growth as untreated, 0 = no growth, -100 = all killed); settings: 10 µM unless noted

Row | SMILES | growth
1 | CCN1C(=O)/C(=c2\sc3n(c2=O)C2C(NN=3)N(CC)C(=O)N2CC)c2ccccc21 (stereo not given) | -13.5% (active)
2 | O=C(NCCCN1CCCCC1)c1ccc(-c2nc3ccc4[nH]ncc4c3c3c2CCCC3)cc1 | 35.4% (inactive)
3 | O=C(CBr)c1ccc(OC(=O)c2ccccc2)cc1 | 116% (inactive)
4 | CNCCCC12CCC(c3ccccc31)c1ccccc12 | 29.4% (inactive)
5 | COc1ccc(-c2nc(S(=O)(=O)c3ccccc3)c(S(=O)CC(=O)N3CCC(C)CC3)o2)cc1 (stereo not given) | -15% (active)
6 | CCN1C(=O)N(CC)C2C1NN=c1s/c(=C\c3ccc[nH]3)c(=O)n12 (stereo not given) | 5.56% (active)
7 | CN(C)CCNC(=O)c1ccc(-c2nc3ccc4[nH]ncc4c3c3c2C2CCC3C2)cc1 (stereo not given) | 16.2% (inactive)
8 | S=c1[nH]nc(-c2cc3ccc2CCc2ccc(cc2)CC3)n1-c1ccccc1 | 109% (inactive)
9 | CS(=O)(=O)c1cccc(Nc2ncc3cc(-c4ccccc4Cl)ccc3n2)c1 | 13.1% (inactive)
10 | COc1ccc(CNc2nc3ccccc3c3c(=O)c4ccccc4sc23)cc1OC | 57.4% (inactive)
11 | CSc1nc2ccc(C)cc2cc1/C=N/O | 101% (inactive)
12 | CC(=O)c1cc2ccccc2o1 | 109% (inactive)
13 | CCCCCC(=O)Oc1ccc(/C(=C(/C)Cc2ccc(OC)cc2)c2ccc(OCCCN(C)C)cc2)cc1 | 56.4% (inactive)
14 | COC(=O)/C=C1\S/C(=N\NC(=O)c2cc3ccc2/C=C\c2ccc(cc2)/C=C\3)N(c2ccccc2)C1=O | -0.388% (active)
15 | CCOC(=O)c1c(C)c2c(n1Cc1ccccc1)CSCC2=O | -9.03% [100 µM] (active)
16 | COc1ccc(-c2nc3cc(C(=O)NC4CCCCC4)ccc3n2C2CCCCC2)cc1 | 109% (inactive)
17 | CCN(Cc1cccc(S(=O)(=O)[O-])c1)c1ccc(C(=C2C=CC(=[N+](CC)Cc3cccc(S(=O)(=O)O)c3)C=C2)c2ccccc2S(=O)(=O)O)cc1 | 92.9% (inactive)
18 | CC(C)N1CCN(c2ccncc2S(=O)(=O)N2CCN(C)CC2)CC1 | 94.3% (inactive)
19 | CN1CCN(C(=O)[C@@]2(C)CC[C@]3(C)CC[C@]4(C)C(=CC[C@@H]5[C@@]6(C)CC[C@H](OC(=O)c7cccnc7)C(C)(C)[C@@H]6CC[C@]54C)[C@@H]3C2)CC1 | 92.6% (inactive)
20 | CCCCCC/C=C\CCCCCCCCOc1ccc(CCOP(=O)(O)OCC[N+](C)(C)C)cc1 | 85.5% (inactive)

Row | SMILES | growth
21 | Cc1nn(-c2ccc(Cl)cc2)c(C)c1N=Nc1ccc2oc(=O)ccc2c1 | 98.5% (inactive)
22 | CN(C)C(=S)N(C)C | 114% (inactive)
23 | Cn1c2c(cc(S(=O)(=O)c3ccccc3)c1=O)CCc1c-2cnn1-c1cccc(Cl)c1 | 67% (inactive)
24 | CC(C)[C@H](CN)NC[C@H](C)NS(=O)(=O)c1ccc(C(C)(C)C)cc1 | 86.5% (inactive)
25 | COc1ccc(/C=C/c2c(C(=O)/C=C/c3ccccc3)c(C)nc3ccccc23)cc1 | 12.8% (inactive)
26 | COC(=O)c1nc(=S)[nH]c(C(=O)OC)c1C(=O)c1ccc2ccccc2c1 | 90% (inactive)
27 | C/C(=C\CCc1ccsc1)CC/C=C(\C)CCCN1CCSCC1 | 50.1% (inactive)
28 | COC(=O)C1=C(C)NC(C)=C(C(=O)OCC(C)C)C1c1ccccc1[N+](=O)[O-] (stereo not given) | 44.7% (inactive)
29 | COc1cnc2c(c1)C(=O)c1c-2n(CCCN2CCC(O)CC2)c(=O)c2cc(F)ccc12 | -57.2% (active)
30 | COc1cc(CCn2nnc3c(Nc4ccc(N5CCOCC5)cc4)ncnc32)cc(OC)c1 | 80.6% (inactive)
31 | COC(=O)c1nc(N)nc(C(=O)OC)c1C(=O)c1cccc2ccccc12 | 97.6% (inactive)
32 | COc1cccc(C2C(C#N)=C(N)Oc3cc(N)ccc32)c1 (stereo not given) | -22.2% (active)
33 | C[N+]1(CCC[N+]2(C)C[C@@H]3[C@H](C2)[C@@H]2C=C[C@H]3C2)CCOCC1 (stereo not given in full) | 108% (inactive)
34 | CCOc1ccc(NC(=O)Nc2ccc(OCC)cc2)cc1 | 106% (inactive)
35 | O=C1/C(=C/c2cccc(Cl)c2)CCc2ccccc21 | 93.5% (inactive)
36 | COc1cc(/C=C/C(=O)c2c(-c3ccc(F)cc3)nc3sc(C)nn23)cc(OC)c1OC | 23.9% (inactive)
37 | Clc1cc(Cl)c(OCCCCCCN2CCNCC2)c(Cl)c1 | -12.2% (active)
38 | O=C(Nc1ccccc1O)c1ccc(Oc2cccc(C(=O)Nc3ccccc3O)c2)cc1 | -27.2% (active)
39 | Cc1cc(N)cc(C)c1-c1c(Br)cc(N)cc1Br | -28% (active)
40 | Cc1ccc(NC(=O)Nc2ccc(-c3cccnc3)cc2N2CCC(CO)CC2)cc1 | -16.6% (active)
